# Measurements taken from ChEMBL document CHEMBL4888484, “Replenishing the malaria drug discovery pipeline: Screening and hit evaluation of the MMV Hit Generation Library 1 (HGL1) against asexual blood stage Plasmodium falciparum ,using a nano luciferase reporter read-out” (2022).
# The campaign covered roughly 4,800 compounds. About 420 (8.8%) showed an effect of 50% or more. The sample as a whole holds a higher share of strong results than the screen did.
# Test system: Plasmodium falciparum
# Test: Confirmatory screen in NF54 nanoGlo assay, in single point, at 2uM, 72h
# Format: functional, Erythrocyte
# Conditions: timepoint 72 hour
row,SMILES,% Inhibition
1,Cc1cc(F)ccc1CS(=O)(=O)N1CCC(CN2CCOCC2)CC1,-8%
2,Cc1cc(=O)[nH]c(N2CCCCCC2)n1,-2%
3,CCC(CC)c1ccc([C@H]2N(C(=O)c3ccc(C)cc3)CCN2S(=O)(=O)c2ccccc2)cc1,-2%
4,O=C(c1ccccc1OCC1CC1)N1CC(O)C1,-5%
5,Cc1cc(C)c2nc(C)cc(Nc3ccc(O)cc3)c2c1,87%
6,O=C(Nc1ccc(N2CCn3c(nc4cc(Cl)ccc43)C2)cc1)c1ccc(F)cc1,-6%
7,Cc1n[nH]c(C)c1NC(=O)C1=NO[C@@H](CNC(=O)OC(C)(C)C)C1,0%
8,O=C(NCCN1CCCC1)c1ccc2nc(-c3ccc(Cl)cc3)cn2c1,18%
9,CCCC(=O)Nc1ccc(N2CCN(CC(=O)N(CC)CC)CC2)cc1C(=O)O,-2%
10,COc1ccccc1[C@H]1CC(O)=Nc2c1ncn2-c1cc(F)ccc1F,-3%
11,COC(=O)C1NS(=O)(=O)c2ccc(Cl)cc2C1(O)c1ccccc1F (stereo not drawn),-5%
12,COc1cc(=O)[nH]cc1Br,-3%
13,COc1ccccc1CNC(=O)c1nnn(-c2ccc3noc(-c4ccc(Cl)cc4)c3c2)c1C,-1%
14,COc1ccccc1C1c2[nH]c3ccccc3c2C[C@H]2C(=O)N(CC(O)c3ccccc3)CC(=O)N12 (stereo partly drawn),33%
15,COc1cc(Cl)c(C)cc1NC(=O)c1nc2cc(C)c(C)cc2n(C)c1=O,-3%
16,CCc1ccc(C2=Nc3cccnc3N(CC(=O)Nc3c(C)cc(C)cc3C)C(=O)C2)cc1,-4%
17,CCn1c(C)c(C)c2cc(C(=O)Nc3cccc(S(=O)(=O)N4CCOCC4)c3)ccc21,0%
18,CC1(C)CCC[C@@H]1NS(=O)(=O)c1ccc(C(=O)N2CCOCC2)cc1,4%
19,O=C(NCc1cccc(F)c1)[C@H]1CCCN(c2nc3ccccc3n(Cc3ccccc3)c2=O)C1,5%
20,COCCCn1c(NS(=O)(=O)c2ccccc2)c(S(=O)(=O)c2ccc(C)cc2)c2nc3ccccc3nc21,61%
21,COc1ccc(S(=O)(=O)N2CCN(C(=O)N(C)C)[C@@H]2c2ccccc2)cc1,0%

row,SMILES,% Inhibition
1,CCn1cc(Cl)c(C(=O)N2CCN(C(=O)c3ccco3)CC2)n1,-11%
2,O=C([C@H]1CC(=O)N(c2ccc(F)c(Cl)c2)C1)N1CCN(C(c2ccccc2)c2ccccc2)CC1,-3%
3,COc1cccc(S(=O)(=O)N2CCC(OCCOc3ccccc3)CC2)c1,0%
4,COC[C@@H](C)CNc1nc(C)cc(C)n1,-3%
5,Cc1nsc2ncc(C(=O)N3CCC(C)CC3)c(N3CCC(C(=O)Nc4cc(F)ccc4F)CC3)c12,60%
6,COc1ccc(CCNC(=O)c2cc3c(=O)[nH]c(C)cn3n2)cc1OC,67%
7,c1ccc2oc(-c3ccnc4nncn34)cc2c1,-7%
8,Cc1cccc(NC(=O)C(=O)N(C)[C@H]2CCCc3c2cnn3C)c1F,-17%
9,CC(C)(C)CC(=O)Nc1ccc2c(c1)C(N1CCCCC1)=Nc1ccccc1O2,-13%
10,CN1CCN(C(=O)C[C@@H]2CCN3C[C@@H]2/C=C\COc2ccccc2CN(C(=O)CC(C)(C)C)CC3=O)CC1,5%
11,N#Cc1c(-c2ccccc2)cc(-c2ccccc2)nc1S(=O)(=O)Cc1ccccc1,35%
12,O=C(Cc1cccs1)NC1CCN(c2nnc3ccc(Cl)cn23)CC1,-12%
13,N[C@H]1C[C@@H](c2cc(N3CCN(C4CCCCC4)CC3)nc(N3CCCC3)n2)C1,44%
14,CCc1ccc(NC(=O)[C@H](C)N2CCC(NS(=O)(=O)c3cccs3)CC2)cc1,70%
15,Cc1ccc(OCCNc2cc([C@H]3C[C@H](N)C3)nc(C3CC3)n2)cc1C,31%
16,CC(C)CN1C(=O)CC[C@@H](C(=O)NCCCOC(C)C)[C@@H]1c1cccnc1,-13%
17,Cc1ccc(C(=O)Nc2c(C(N)=O)sc3nc(C(F)F)cc(C4CC4)c23)cc1,-16%
18,Cc1nc(COc2nc(C(C)(C)C)no2)cs1,-10%
19,CCc1ccc(CN2C(=O)c3c(C(=O)OC)ncn3C[C@@]2(C)C(=O)NC2CCCCCC2)cc1,1%
20,Cc1ccc(OCC(=O)Nc2cc(C)nn2-c2nc3c(cnn3-c3ccc(C)c(C)c3)c(=O)[nH]2)cc1,65%
21,CCOc1cc(N2CCOCC2)c(OCC)cc1NC(=O)c1ccc(C)c(NC(=O)c2ccco2)c1,22%

row,SMILES,% Inhibition
1,COCCOc1ccc2c(n1)CCN(C(=O)c1ccc(OC)c(OC)c1)C2,-12%
2,O=C(CCn1nc(-c2cccc(Cl)c2)ccc1=O)NCc1ccc(F)cc1F,-2%
3,CCC(CC)C(=O)Nc1cc(C2CC2)nn1-c1nc(-c2ccccc2)cc(=O)[nH]1,50%
4,CC(C)(C(=O)Nc1nccs1)c1cccnc1,-2%
5,C[N+]12CCCCC1C(OC(=O)C1(c3ccccc3)CCCC1)CCC2 (stereo not drawn),96%
6,O=C(Nc1ccccc1)c1cccc(CN2CCN3CCOC[C@@H]3C2)c1,-5%
7,Clc1ccc(-c2noc(C3CNC3)n2)cc1,21%
8,COc1ccccc1C(=O)NC1=C(C)Nc2ncnn2[C@H]1c1c[nH]c2ccccc12,-5%
9,O=C(c1cc(-c2ccccc2)n[nH]1)N1CCC(N2CCc3sccc3C2)CC1,21%
10,Cn1c(N)c(S(=O)(=O)N2CCN(c3ccccc3Cl)CC2)c(=O)n(C)c1=O,61%
11,COc1ccccc1CN1COc2cc3c(cc2C1)OCO3,22%
12,O=C(CC1CCOCC1)NCc1ccccn1,-11%
13,COc1cccc(CNCCN2CCOCC2)c1OCc1ccc(Cl)cc1Cl,7%
14,CCc1ccc(CNC(=O)C2(N3CCOCC3)CCC2)s1,-5%
15,CCc1cc(C(=O)N[C@@H](C)c2ccccc2)c2c(C3CC3)nn(Cc3ccccc3)c2n1,-6%
16,COc1c2c(cc3c1[C@@H](C#CCOc1ccccc1)[N+](C)(C)CC3)OCO2,75%
17,CC(C)c1cc(C(=O)N2CC3CC4CC3C2C4O)n[nH]1 (stereo not drawn),1%
18,CN(Cc1ccc(-c2ccccc2)cc1)c1cc([C@H]2C[C@@H](N)C2)nc(N)n1,49%
19,CNC(=O)c1cnc(C=Cc2cnc(-c3cccnc3)s2)s1,0%
20,Nc1c(-c2nc3ccccc3[nH]2)c2nc3ccccc3nc2n1Cc1ccccc1F,64%
21,Nc1noc2cc(C(F)(F)F)cnc12,4%
